Inconclusive results are not listed. The source made the active and inactive calls. Calls come from the whole dose curve; as a rule, active = well fitted inhibition curve with a large enough effect; inconclusive = small, poorly fitted or top-dose-only effect; inactive = flat fitted curve, though single readings scatter.
Assays:
Test in all cases: qHTS profiling for inhibitors of Plasmodium falciparum proliferation (AID 504749); note: nearly all actives have a fitted effect of over 60% in size
Details in all cases: P. falciparum in erythrocytes, SYBR Green DNA, 72 h; series mostly up to 28.7 µM
ATS189 = tested on: ATS189
How it was run: (§1)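 Infected RBCs, 0.3% parasitemia/2.5% Hct final; cpd 72 h, 37 C, 5% CO2; lysis buffer with saponin/triton/SYBR Green I, o/n RT dark; FI 485/535; norm. to artemisinin (0.29 uM) and DMSO.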

ATS95 = tested on: ATS95
How it was run: as §1

C2A = tested on: C2A
How it was run: as §1

CP185 = tested on: CP185
How it was run: as §1

CP191 = tested on: CP191
How it was run: as §1

CP192 = tested on: CP192
How it was run: as §1

CP194 = tested on: CP194
How it was run: as §1

CP201 = tested on: CP201
How it was run: as §1

CP211 = tested on: CP211
How it was run: as §1

CP215 = tested on: CP215
How it was run: as §1

CP217 = tested on: CP217
How it was run: as §1

CP237 = tested on: CP237
How it was run: as §1

CP238 = tested on: CP238
How it was run: as §1

CP247 = tested on: CP247
How it was run: as §1

CP252 = tested on: CP252
How it was run: as §1

CP256 = tested on: CP256
How it was run: as §1

CP260 = tested on: CP260
How it was run: as §1

CP250 = tested on: CP250
How it was run: as §1

CP262 = tested on: CP262
How it was run: as §1

CP203 = tested on: CP203
How it was run: as §1

Measured: Potency
Potency is the fitted concentration of half-maximal effect.

NNCCc1ccccc1
not listed: CP250 | CP262 | CP203
inactive: all other assays above

N#Cc1ccc(C(c2ccc(C#N)cc2)n2cncn2)cc1
not listed: CP203
inactive: all other assays above

CC(=O)Oc1ccccc1C(=O)O
not listed: CP203
inactive: all other assays above

CNC[C@H](O)c1cccc(O)c1
not listed: CP215 | CP203
inactive: all other assays above

NCCCC(N)(C(=O)O)C(F)F (stereo not drawn)
not listed: CP203
inactive: all other assays above

NS(=O)(=O)c1cc2c(cc1Cl)NC=NS2(=O)=O
inactive: all assays above

CCCc1nn(C)c2c(=O)[nH]c(-c3cc(S(=O)(=O)N4CCN(C)CC4)ccc3OCC)nc12
not listed: CP237 | CP203
inactive: all other assays above

Cc1cn[nH]c1
not listed: CP203
inactive: all other assays above

N[C@@H]1CONC1=O
not listed: CP247 | CP203
inactive: all other assays above

CC(C)NCC(O)COc1ccc(COCCOC(C)C)cc1 (stereo not drawn)
not listed: CP260 | CP203
inactive: all other assays above

O=c1[nH]cnc2[nH]ncc12
not listed: CP203
inactive: all other assays above

NC(=O)c1cnccn1
not listed: CP203
inactive: all other assays above

CCCCNc1cc(C(=O)O)cc(S(N)(=O)=O)c1Oc1ccccc1
not listed: CP215 | CP203
inactive: all other assays above

O=NN(CCCl)C(=O)NCCCl
not listed: CP203
inactive: all other assays above

CCc1ccc(CCOc2ccc(CC3SC(=O)NC3=O)cc2)nc1 (stereo not drawn)
not listed: CP247 | CP203
inactive: all other assays above

Cc1[nH]c(=O)c(C#N)cc1-c1ccc2nccn2c1
not listed: CP203
inactive: all other assays above

N=c1nc(N2CCCCC2)cc(N)n1O
not listed: CP203
inactive: all other assays above

CC(C[N+](C)(C)C)OC(N)=O (stereo not drawn)
not listed: CP203
inactive: all other assays above

Cc1ccc(N(CC2=NCCN2)c2cccc(O)c2)cc1
not listed: CP203
inactive: all other assays above

Nc1nc2c(ncn2COCCO)c(=O)[nH]1
not listed: CP203
inactive: all other assays above

Cc1[nH]c(=O)c(C#N)cc1-c1ccncc1
not listed: CP250
inactive: all other assays above

O=C1CCC(N2C(=O)c3ccccc3C2=O)C(=O)N1 (stereo not drawn)
not listed: CP203
inactive: all other assays above

Oc1ccc(C2CNCCc3c2cc(O)c(O)c3Cl)cc1 (stereo not drawn)
not listed: CP203
inactive: all other assays above

Clc1cccc(Cl)c1NC1=NCCN1
not listed: CP203
inactive: all other assays above

Cn1cnc([N+](=O)[O-])c1Sc1ncnc2nc[nH]c12
inactive: ATS95 | CP192 | CP201 | CP211 | CP215 | CP237 | CP256 | CP260 | CP262
active: CP247 6.31 µM

Nc1nc2ccc(OC(F)(F)F)cc2s1
not listed: ATS189 | CP191 | CP203
inactive: all other assays above

CC(C)C[C@H](NC(=O)[C@@H](O)[C@H](N)Cc1ccccc1)C(=O)O
inactive: CP262
active: ATS189 8.91 µM | ATS95 7.94 µM | C2A 3.98 µM | CP185 11.2 µM | CP191 5.01 µM | CP194 6.75 µM | CP211 6.01 µM | CP215 6.75 µM | CP217 6.31 µM | CP237 4.47 µM | CP238 12.6 µM | CP247 6.31 µM | CP250 10 µM | CP252 6.31 µM | CP256 5.62 µM | CP260 4.47 µM

Cc1c(C)c2c(c(C)c1O)CCC(C)(COc1ccc(CC3SC(=O)NC3=O)cc1)O2 (stereo not drawn)
inactive: ATS95 | C2A | CP185 | CP192 | CP201 | CP238 | CP250 | CP252 | CP256 | CP260 | CP262

NCCc1ccc(O)c(O)c1
not listed: ATS95 | CP256 | CP203
inactive: all other assays above

Cc1oncc1C(=O)Nc1ccc(C(F)(F)F)cc1
not listed: CP191 | CP215 | CP260 | CP203
inactive: all other assays above

CC(c1cc2ccccc2s1)N(O)C(N)=O (stereo not drawn)
not listed: CP215 | CP203
inactive: all other assays above

C#Cc1cccc(Nc2ncnc3cc(OCCOC)c(OCCOC)cc23)c1
inactive: CP185 | CP192 | CP262
active: CP237 12.6 µM

O=C1CCc2cc(OCCCCc3nnnn3C3CCCCC3)ccc2N1
inactive: ATS95 | CP191 | CP192 | CP194 | CP201 | CP211 | CP215 | CP237 | CP260
active: CP238 3.16 µM

Clc1ccc(Nc2nnc(Cc3ccncc3)c3ccccc23)cc1
not listed: CP191 | CP217 | CP237 | CP247 | CP260 | CP203
inactive: all other assays above

COc1ccc2nc(S(=O)Cc3ncc(C)c(OC)c3C)[nH]c2c1 (stereo not drawn)
not listed: CP191 | CP247
inactive: all other assays above

O=c1n(CCCN2CCN(c3cccc(Cl)c3)CC2)nc2ccccn12
not listed: ATS95 | CP215 | CP262 | CP203
inactive: all other assays above

CCOC(=O)C1=C[C@@]2(CC)CCCN3CCc4c(n1c1ccccc41)[C@H]32
active: CP192 13.5 µM | CP194 13.5 µM | CP211 13.5 µM | CP215 10.7 µM | CP262 12 µM

CCOC(=O)C1=C[C@]2(CC)CCCN3CCc4c(n1c1ccccc41)[C@@H]32
inactive: CP262
active: ATS95 12.6 µM | CP217 11.2 µM

Cc1ccccc1C(OCCN(C)C)c1ccccc1 (stereo not drawn)
inactive: CP191 | CP192 | CP250 | CP262
active: ATS95 8.91 µM

CCCc1nc2c(C)cc(-c3nc4ccccc4n3C)cc2n1Cc1ccc(-c2ccccc2C(=O)O)cc1
active: ATS189 0.794 µM | ATS95 3.98 µM | CP237 4.47 µM | CP260 6.31 µM
inactive: CP185 | CP201 | CP250 | CP256 | CP262

C1COC(NC(C2CC2)C2CC2)=N1
active: CP247 11.2 µM
inactive: ATS189 | CP185 | CP192 | CP201 | CP211 | CP262

Cc1cc2c(C(C)C)c(O)c(O)c(C=O)c2c(O)c1-c1c(C)cc2c(C(C)C)c(O)c(O)c(C=O)c2c1O
active: CP237 10 µM | CP247 11.2 µM | CP256 11.2 µM

OC(CN1CCC(Cc2ccc(F)cc2)CC1)c1ccc(Cl)cc1 (stereo not drawn)
active: ATS189 1.41 µM | ATS95 1.58 µM | CP237 2.51 µM | CP260 3.16 µM
inactive: C2A | CP191 | CP201 | CP211 | CP252 | CP262

CN1CCN(CCCN2c3ccccc3Sc3ccc(C(F)(F)F)cc32)CC1
inactive: CP201
active: ATS189 3.98 µM | ATS95 12.6 µM | C2A 7.94 µM | CP191 10 µM | CP237 12.6 µM | CP238 3.16 µM | CP250 8.91 µM | CP252 14.1 µM | CP260 10 µM

NC[C@H](O)c1ccc(O)c(O)c1
not listed: CP192 | CP203
inactive: all other assays above

Nc1ccc(S(=O)(=O)Nc2ccnn2-c2ccccc2)cc1
not listed: CP215 | CP203
inactive: all other assays above

CCOC(=O)N1CCC(=C2c3ccc(Cl)cc3CCc3cccnc32)CC1
inactive: ATS189 | C2A | CP238 | CP262
active: CP217 3.98 µM | CP237 8.91 µM | CP250 3.55 µM | CP252 2 µM | CP260 12.6 µM

NC(N)=NC(=O)c1nc(Cl)c(N)nc1N
active: CP191 8.91 µM | CP237 8.91 µM
inactive: CP185 | CP192 | CP194 | CP201 | CP211 | CP252 | CP262
